# Laboratory results taken from ChEMBL document CHEMBL3988442, “University of Dundee, Small-Polar-MMV Screening Library” (2021).
# For some of these results: Entries with a potency or affinity are not part of this list.
# What was measured:
# Parameters in all cases: scale not given: direction of the effect not stated beside the values
# [1] = target: Protein translocase subunit SecA (Escherichia coli (strain K12)) (UniProt P10408); experiment: Assay to Identify E. coli SecA ATPase Inhibitors; type: functional; details: 30 µM
# Chain of Protein translocase subunit SecA (Escherichia coli (strain K12)) (P10408 whole entry): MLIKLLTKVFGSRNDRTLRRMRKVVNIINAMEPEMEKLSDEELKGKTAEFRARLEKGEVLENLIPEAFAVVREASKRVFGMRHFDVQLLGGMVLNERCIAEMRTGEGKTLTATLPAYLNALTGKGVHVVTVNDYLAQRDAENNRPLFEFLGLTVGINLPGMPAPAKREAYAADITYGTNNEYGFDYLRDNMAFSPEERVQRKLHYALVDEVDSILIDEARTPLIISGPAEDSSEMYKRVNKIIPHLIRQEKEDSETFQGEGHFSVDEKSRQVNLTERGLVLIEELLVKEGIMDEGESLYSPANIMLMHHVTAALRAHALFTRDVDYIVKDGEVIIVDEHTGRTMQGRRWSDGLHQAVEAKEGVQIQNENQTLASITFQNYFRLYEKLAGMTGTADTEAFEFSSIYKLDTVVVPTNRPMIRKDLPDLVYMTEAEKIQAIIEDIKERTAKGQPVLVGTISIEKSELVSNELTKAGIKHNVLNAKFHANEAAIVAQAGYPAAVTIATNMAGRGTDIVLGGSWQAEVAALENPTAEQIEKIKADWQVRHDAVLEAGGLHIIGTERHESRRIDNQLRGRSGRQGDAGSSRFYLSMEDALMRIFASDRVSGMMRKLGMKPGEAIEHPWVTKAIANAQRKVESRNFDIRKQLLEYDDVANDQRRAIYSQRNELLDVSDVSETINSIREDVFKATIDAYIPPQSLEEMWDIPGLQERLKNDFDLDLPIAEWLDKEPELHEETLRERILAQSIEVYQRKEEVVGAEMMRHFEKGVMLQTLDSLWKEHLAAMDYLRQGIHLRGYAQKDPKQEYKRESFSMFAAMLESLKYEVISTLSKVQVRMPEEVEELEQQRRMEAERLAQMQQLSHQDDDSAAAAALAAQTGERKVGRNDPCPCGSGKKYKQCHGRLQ
# [2] = target: T1, Ubiquitin-activating enzyme e1, putative (Leishmania donovani (strain BPK282A1)) (UniProt E9BSI1); experiment: Leishmania donovani Ubiquitin Activating Enzyme (LdE1); type: functional; details: 30 µM
# T1 sequence (whole entry): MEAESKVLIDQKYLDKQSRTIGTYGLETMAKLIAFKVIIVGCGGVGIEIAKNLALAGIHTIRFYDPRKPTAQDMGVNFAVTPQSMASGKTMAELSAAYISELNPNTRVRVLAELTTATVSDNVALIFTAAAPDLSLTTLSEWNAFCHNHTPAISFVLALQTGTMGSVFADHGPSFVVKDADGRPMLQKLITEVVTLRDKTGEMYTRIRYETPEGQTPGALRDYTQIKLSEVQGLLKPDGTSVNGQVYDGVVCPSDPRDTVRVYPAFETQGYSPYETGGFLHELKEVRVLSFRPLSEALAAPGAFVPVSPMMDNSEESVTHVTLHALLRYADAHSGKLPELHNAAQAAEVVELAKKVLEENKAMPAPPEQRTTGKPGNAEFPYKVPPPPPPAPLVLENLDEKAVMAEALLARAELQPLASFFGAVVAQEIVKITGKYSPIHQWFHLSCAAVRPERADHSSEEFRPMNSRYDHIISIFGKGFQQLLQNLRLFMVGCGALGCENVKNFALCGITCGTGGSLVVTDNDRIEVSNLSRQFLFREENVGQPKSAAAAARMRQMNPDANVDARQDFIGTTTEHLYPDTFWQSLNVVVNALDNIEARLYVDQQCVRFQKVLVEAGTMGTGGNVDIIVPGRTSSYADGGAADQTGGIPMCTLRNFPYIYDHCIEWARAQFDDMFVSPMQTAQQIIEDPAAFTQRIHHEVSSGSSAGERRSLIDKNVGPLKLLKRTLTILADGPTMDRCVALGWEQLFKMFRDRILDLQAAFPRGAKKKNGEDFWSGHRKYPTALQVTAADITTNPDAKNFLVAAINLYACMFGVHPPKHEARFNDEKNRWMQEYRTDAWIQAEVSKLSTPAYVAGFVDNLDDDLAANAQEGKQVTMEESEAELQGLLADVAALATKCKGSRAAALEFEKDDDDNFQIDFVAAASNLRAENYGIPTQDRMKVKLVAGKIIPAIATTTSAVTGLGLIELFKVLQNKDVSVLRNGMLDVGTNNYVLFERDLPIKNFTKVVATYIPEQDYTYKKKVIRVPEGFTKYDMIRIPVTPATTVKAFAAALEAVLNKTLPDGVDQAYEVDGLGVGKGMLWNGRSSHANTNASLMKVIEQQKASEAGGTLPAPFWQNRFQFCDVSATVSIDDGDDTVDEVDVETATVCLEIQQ
# [3] = target: Sialic acid-binding Ig-like lectin 9 (Homo sapiens) (UniProt Q9Y336); experiment: Hs-Siglec9 ALPHAscreen SOP 20170721; details: 10 µM
# Chain of Sialic acid-binding Ig-like lectin 9 (Homo sapiens) (Q9Y336 whole entry): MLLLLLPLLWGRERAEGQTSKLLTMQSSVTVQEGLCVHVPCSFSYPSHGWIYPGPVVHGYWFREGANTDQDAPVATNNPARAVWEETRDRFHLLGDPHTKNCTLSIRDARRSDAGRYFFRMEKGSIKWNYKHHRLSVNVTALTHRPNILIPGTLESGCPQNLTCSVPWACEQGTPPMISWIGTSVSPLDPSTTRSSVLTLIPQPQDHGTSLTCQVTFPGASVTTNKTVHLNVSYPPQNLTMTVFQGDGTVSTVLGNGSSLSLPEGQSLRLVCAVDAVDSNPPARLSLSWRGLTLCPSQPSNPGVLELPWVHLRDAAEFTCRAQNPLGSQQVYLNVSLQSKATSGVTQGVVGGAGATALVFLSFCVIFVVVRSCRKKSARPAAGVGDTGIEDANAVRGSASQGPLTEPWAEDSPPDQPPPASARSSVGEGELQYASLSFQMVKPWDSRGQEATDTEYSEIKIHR
# Trypanosoma cruzi = experiment: Trypanosoma cruzi phosphomannomutase and mannose-1-phosphate guanylyltransferase assay; type: functional; details: 10 µM
# [4] = target: T2, Arginase-2, mitochondrial (Homo sapiens) (UniProt P78540); experiment: in vitro enzyme assay to detect the production of urea directly proportional to the activity of Arginase II; type: functional; details: 33.3 µM; note: in the data most compounds retested in dose-response had high values
# T2 sequence (whole entry): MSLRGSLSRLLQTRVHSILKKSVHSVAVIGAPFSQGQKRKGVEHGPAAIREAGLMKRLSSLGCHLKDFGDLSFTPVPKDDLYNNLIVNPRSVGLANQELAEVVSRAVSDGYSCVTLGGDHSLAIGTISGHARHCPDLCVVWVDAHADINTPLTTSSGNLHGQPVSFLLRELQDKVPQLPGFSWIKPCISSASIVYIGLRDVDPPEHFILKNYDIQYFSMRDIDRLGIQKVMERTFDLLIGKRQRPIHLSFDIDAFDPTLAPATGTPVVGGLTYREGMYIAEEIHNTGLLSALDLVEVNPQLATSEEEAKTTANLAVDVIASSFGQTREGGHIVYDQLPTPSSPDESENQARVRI
# [5] = target: T3, Proteasome subunit beta (Trypanosoma cruzi) (UniProt O96673); experiment: Trypanosoma cruzi proteasome chymotrypsin-like activity (TcProtChymo) assay.; note: in the data most compounds retested in dose-response had high values; type: functional; details: 9.37 µM
# T3 sequence (whole entry): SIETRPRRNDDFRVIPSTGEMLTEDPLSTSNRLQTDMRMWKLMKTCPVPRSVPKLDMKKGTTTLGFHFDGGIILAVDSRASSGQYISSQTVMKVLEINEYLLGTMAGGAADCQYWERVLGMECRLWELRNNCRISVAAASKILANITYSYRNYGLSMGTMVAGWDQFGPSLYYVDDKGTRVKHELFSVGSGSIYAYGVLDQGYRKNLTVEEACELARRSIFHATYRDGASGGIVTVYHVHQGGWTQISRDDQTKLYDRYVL
# Homo sapiens = species: Homo sapiens; experiment: To identify inhibition of the IFN signalling (Jak-Stat) pathway via expression of an eGFP reporter gene under the control of an IFN-stimulated response element (ISRE) containing MxA promoter.; type: functional; details: 30 µM
# [6] = target: T4, Tyrosyl-tRNA synthetase, putative (Trypanosoma cruzi (strain CL Brener)) (UniProt Q4DSP6); experiment: Trypanosoma cruzi tyrosyl tRNA synthetase (TcYRS) _High Tyrosine SOP; type: functional; details: 30 µM; note: in the data most compounds retested in dose-response had high values
# T4 sequence (whole entry): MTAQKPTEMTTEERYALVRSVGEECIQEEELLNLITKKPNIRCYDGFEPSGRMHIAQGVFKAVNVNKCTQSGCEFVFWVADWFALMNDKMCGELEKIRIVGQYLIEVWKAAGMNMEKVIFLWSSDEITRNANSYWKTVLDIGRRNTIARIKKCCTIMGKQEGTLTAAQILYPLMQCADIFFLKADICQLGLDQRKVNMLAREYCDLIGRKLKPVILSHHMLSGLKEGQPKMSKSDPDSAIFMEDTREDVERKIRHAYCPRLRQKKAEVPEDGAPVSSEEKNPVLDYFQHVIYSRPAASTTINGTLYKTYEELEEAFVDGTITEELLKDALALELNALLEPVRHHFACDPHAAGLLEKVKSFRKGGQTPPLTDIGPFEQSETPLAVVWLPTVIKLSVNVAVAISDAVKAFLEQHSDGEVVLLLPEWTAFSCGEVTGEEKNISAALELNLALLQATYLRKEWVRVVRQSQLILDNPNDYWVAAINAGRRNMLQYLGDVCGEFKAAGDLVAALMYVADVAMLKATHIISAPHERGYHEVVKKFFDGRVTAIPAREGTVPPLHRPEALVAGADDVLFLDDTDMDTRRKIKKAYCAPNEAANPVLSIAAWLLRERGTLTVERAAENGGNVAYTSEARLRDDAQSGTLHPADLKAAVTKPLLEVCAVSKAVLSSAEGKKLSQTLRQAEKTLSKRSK
# [7] = target: T4, Tyrosyl-tRNA synthetase, putative (Trypanosoma cruzi (strain CL Brener)); experiment: Trypanosoma cruzi tyrosyl tRNA synthetase (TcYRS) SOP; type: functional; details: 30 µM
# [8] = target: Chromo domain-containing protein 1 (Saccharomyces cerevisiae (strain ATCC 204508 / S288c) (Baker's yeast)) (UniProt P32657); experiment: ScCHD-1 Enzyme Inhibition Assay; type: functional; details: 30 µM; note: in the data most compounds retested in dose-response had high values
# Chain of Chromo domain-containing protein 1 (Saccharomyces cerevisiae (strain ATCC 204508 / S288c) (Baker's yeast)) (P32657 whole entry, the tested form may be a part): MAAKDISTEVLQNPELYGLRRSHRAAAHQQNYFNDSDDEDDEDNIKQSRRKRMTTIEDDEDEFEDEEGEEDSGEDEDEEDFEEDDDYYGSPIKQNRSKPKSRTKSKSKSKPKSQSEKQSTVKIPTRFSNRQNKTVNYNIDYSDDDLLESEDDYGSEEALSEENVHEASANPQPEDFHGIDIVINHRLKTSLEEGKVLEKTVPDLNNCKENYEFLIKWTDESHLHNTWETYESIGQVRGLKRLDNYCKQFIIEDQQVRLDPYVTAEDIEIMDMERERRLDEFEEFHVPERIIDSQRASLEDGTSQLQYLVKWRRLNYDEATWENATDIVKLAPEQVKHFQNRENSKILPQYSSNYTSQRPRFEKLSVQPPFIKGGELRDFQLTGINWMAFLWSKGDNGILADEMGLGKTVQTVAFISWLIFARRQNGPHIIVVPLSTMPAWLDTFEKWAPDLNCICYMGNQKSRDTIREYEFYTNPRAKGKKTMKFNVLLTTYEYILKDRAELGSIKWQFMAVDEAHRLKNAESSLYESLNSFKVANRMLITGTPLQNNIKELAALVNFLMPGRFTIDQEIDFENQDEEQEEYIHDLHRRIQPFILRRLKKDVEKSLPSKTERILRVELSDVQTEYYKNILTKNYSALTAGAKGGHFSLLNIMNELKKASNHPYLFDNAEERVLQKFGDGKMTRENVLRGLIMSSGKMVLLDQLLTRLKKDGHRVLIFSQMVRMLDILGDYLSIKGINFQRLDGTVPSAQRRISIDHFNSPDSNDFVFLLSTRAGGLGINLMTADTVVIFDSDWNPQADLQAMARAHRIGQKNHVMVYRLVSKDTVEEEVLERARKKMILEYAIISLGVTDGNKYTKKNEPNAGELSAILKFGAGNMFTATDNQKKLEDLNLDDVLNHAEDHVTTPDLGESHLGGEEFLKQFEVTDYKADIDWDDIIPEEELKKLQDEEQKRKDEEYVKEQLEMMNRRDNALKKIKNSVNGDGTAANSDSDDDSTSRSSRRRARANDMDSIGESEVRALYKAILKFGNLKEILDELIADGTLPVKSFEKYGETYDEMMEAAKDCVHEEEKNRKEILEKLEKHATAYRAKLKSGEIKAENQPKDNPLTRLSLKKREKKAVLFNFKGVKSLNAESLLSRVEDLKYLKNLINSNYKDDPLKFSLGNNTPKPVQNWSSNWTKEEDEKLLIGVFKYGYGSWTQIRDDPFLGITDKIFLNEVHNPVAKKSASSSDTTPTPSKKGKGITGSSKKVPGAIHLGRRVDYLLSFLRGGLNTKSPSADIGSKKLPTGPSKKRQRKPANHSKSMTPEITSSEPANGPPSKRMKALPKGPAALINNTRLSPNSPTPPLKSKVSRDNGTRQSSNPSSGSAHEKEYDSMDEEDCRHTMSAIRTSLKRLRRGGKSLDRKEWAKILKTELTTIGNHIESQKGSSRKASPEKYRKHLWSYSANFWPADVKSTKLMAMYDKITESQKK
Structure (SMILES),Percent Effect [1],Percent Effect [2],Percent Effect [3],Percent Effect (Trypanosoma cruzi),Percent Effect [4],Percent Effect [5],Percent Effect (Homo sapiens),Percent Effect [6],Percent Effect [7],Percent Effect [8]
O=C1CCC2(CCN(Cc3ccc(F)cc3)CC2)N1Cc1ccccc1,-4.42%,3.9%,-4.8%,-2.63%,-0.913%,9.7%,1.33%,5.8%,7.5%,-4.62%
NC[C@H]1CC[C@H](C(NC(=O)c2ccccn2)c2ccccn2)CC1 (stereo not given in full),0.0974%,14.7%,1.2%,-1.58%,0.443%,15.6%,8.78%,4.23%,22.5%,-24.4%
Cc1cnn(C2CCCN(C(=O)c3sccc3C#N)C2)c1 (stereo not given),-7.04%,0%,-9.94%,-1.78%,-2.05%,-3.33%,30.2%,0.478%,1.21%,-3.26%
Cc1noc(C)c1CN1CCN(Cc2nccn2C)CC1,-3.95%,2.67%,3.64%,-1.81%,-0.444%,13.7%,-5.05%,6.84%,7.69%,-11.9%
